As usually defined, the inhibition is the change of the read-out against control, counted positive when it falls.

The campaign covered roughly 310,000 compounds. About 1,000 (0.32%) were called active. Not all results are given here. Potency and affinity values are given separately. Values without a mark were called inactive. How the calls were made is not given here.

This test is described as follows: Inhibition of PhoP regulon, Salmonella typhi GFP reporter cells, confirmation, 4 h (AID 1850).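 Further: 0% = induced wells with vehicle and 100% = uninduced wells.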 Particulars: Salmonella Typhi PhoP-promoter GFP reporter, fluorescence, at 50 µM, stronger effect = higher value.
Regarding `O=C(CSc1nnc(SCc2ccccc2Cl)s1)N/N=C/c1ccc(C(=O)O)cc1`, the inhibition was -6.94%.

For `COC(=O)c1cc(S(=O)(=O)N2CCN(c3ccccc3F)CC2)c[nH]1`, the inhibition is -1.3%. With `O=C(O)c1cccc(N2C(=O)CSC2=S)c1`, the inhibition is 65.1%. Consider `O=C1CSC(=S)N1c1cccc(Cl)c1`, for which the inhibition is -2.26%. For the molecule `Cc1cc(NC(=O)NN2CCOCC2)nn1-c1c(Cl)cccc1Cl`, the inhibition was -1.26%. As to `Nc1nc(SCC(=O)Nc2ccc([N+](=O)[O-])cc2)[nH]c(=O)c1NC(=O)c1ccc(Br)o1`, the inhibition was -2.49%.

Regarding `c1cncc(-c2nnc(SCc3cccc4ccccc34)o2)c1`, the inhibition is 8.54%.

`c1ccc2c3c([nH]c2c1)-c1[nH]ncc1CC3`: the inhibition is -5.34%. For `Cc1ccc2[nH]c3c(c2c1)CCc1cn[nH]c1-3`, the inhibition is -6.69%.

With `Cc1ccc2c(c1)C1C3CCC(C3)C1S(=O)N2` (stereo not drawn), the inhibition was -0.67%. Under `COc1cc2ccccc2cc1C(=O)Nc1cccnc1` stands -16.1%; under `Cc1nc(N)c(Cc2ccccc2F)c(N)n1`, 8.16%; under `Nc1nc(-c2ccccn2)nc(N)c1Cc1ccc(Cl)cc1Cl`, -4%. With `Clc1ccc(Cc2ccc(Cl)nn2)c(Cl)c1`, the inhibition was -3.15%. Take `Nc1nnc(Cc2ccc(Cl)cc2Cl)s1`: the inhibition was -0.54%. As for `CCOC(=O)C1(Cc2cccc(OC)c2)CCN(Cc2cnc(SC)nc2)CC1`, the inhibition is -3.1%.

For the molecule `CC(/C=C/c1ccc2c(c1)OCO2)=N/NC(=O)COc1ccc(C)cc1`, the inhibition is -7.1%. Consider `CS(=O)(=O)c1ccc(Cl)c(NC(=O)COC(=O)/C=C/c2cnc3ccccc3n2)c1`, for which the inhibition is 5.47%. With `O=C(Nc1nc(-c2ccccn2)cs1)c1ccco1`, the inhibition was 2.93%.

Consider `Cc1csc(NC(=O)c2ccc(Br)s2)n1`, for which the inhibition was 11.7%. As to `O=C(Nc1nc(-c2ccccn2)cs1)c1ncc(Cl)c(Cl)c1Cl`, the inhibition was -0.4%. Turning to `O=C(Nc1nc(-c2cccs2)cs1)c1ccc(Cl)s1`, the inhibition is -14%. `COC(=O)C(Cc1ccccc1)N1CCS(=O)(=O)CC1` (stereo not drawn): the inhibition is 9.2%. Regarding `CCCCOc1ccc(/C(O)=C2/C(=O)C(=O)N(CCN(C)C)C2c2ccc(O)c(OC)c2)cc1` (stereo not drawn), the inhibition is -11.8%.

Consider `O=C(Nc1ccccn1)c1ccc2c(c1)S(=O)(=O)c1ccccc1C2=O`, for which the inhibition was -0.07%. Regarding `COc1ccccc1CNc1cc(C)ccc1C`, the inhibition was 4.32%. With `COc1ccc(CCN(Cc2nc3ccccc3c(=O)[nH]2)C(=O)C2CC2)cc1`, the inhibition was -4.16%. As to `CN(C)CCCNC(=O)/C(=C/c1ccc(-c2ccc([N+](=O)[O-])cc2)o1)NC(=O)c1ccccc1`, the inhibition was 8.87%. With `CN(C)CCNC(=O)/C(=C/c1ccc(-c2cccc(Cl)c2)o1)NC(=O)c1ccccc1`, the inhibition was 20.4%. Under `Cc1ccc(C(=O)N/C(=C/c2ccc(-c3ccc([N+](=O)[O-])cc3)o2)C(=O)NCCCN(C)C)cc1` stands -1.29%; under `Cc1ccc(C(=O)N/C(=C\c2ccc(-c3ccccc3[N+](=O)[O-])o2)C(=O)NCCCN(C)C)cc1`, -1.46%. Turning to `Cc1ccc(C(=O)N/C(=C\c2ccc(-c3cccc([N+](=O)[O-])c3)o2)C(=O)NCCCN(C)C)cc1`, the inhibition was 16.2%. Turning to `CN(C)CCCNC(=O)/C(=C\c1ccc(-c2ccc(Br)cc2)o1)NC(=O)c1ccccc1`, the inhibition is 22.2%. On to `Cn1c(=O)oc2cc(S(=O)(=O)NCc3ccccn3)ccc21`, for which the inhibition is 0.2%.

As for `Cc1cc(C)cc(NC(=S)/N=C(\N)Nc2nc(C)c3ccccc3n2)c1`, the inhibition was -5.71%.

With `Cc1ccc(COC(=O)c2ccc3ccccc3n2)cc1`, the inhibition is -0.98%. On to `O=C(Cc1ccc(F)cc1)c1ccc(O)cc1O`, for which the inhibition was -11.9%.

Consider `COc1ccc(CC(=O)c2ccc(O)cc2O)cc1`, for which the inhibition is -0.72%. Under `C=CCOCCN1C(=O)C2C(c3ccccc3)C=CC(c3ccccc3)C2C1=O` (stereo not drawn) stands 5.25%. For `CCc1nnc(NC(=O)[C@@H]2CCCN2S(=O)(=O)c2ccc3c(c2)OCCO3)s1` the value was -7.63%.

Take `CN1CCN(CCC(=O)N2c3ccccc3Sc3ccc(Cl)cc32)CC1`: the inhibition is -0.99%. For `CN1CCN(CCCN2c3ccccc3Sc3ccc(S(=O)(=O)N(C)C)cc32)CC1` the value was 0.8%; for `CN1CCCC(CN2c3ccccc3Sc3ccccc32)C1` (stereo not drawn), -0.92%. Consider `CN1CCCCC1CCN1c2ccccc2Sc2ccc(S(C)=O)cc21` (stereo not drawn), for which the inhibition is 0.68%.

In the case of `CN1CCN(CCCN2c3ccccc3Sc3ccc(C(F)(F)F)cc32)CC1`, the inhibition is 5.34%.

In the case of `OCCN1CCN(CCCN2c3ccccc3Sc3ccc(Cl)cc32)CC1`, the inhibition was 4.15%. Regarding `O=C(Nc1cccc(-n2cccn2)c1)C1CCCN(Cc2cccc(F)c2F)C1` (stereo not drawn), the inhibition was -4.31%. Consider `N/C(=N\OC(=O)c1ccc(Br)cc1)c1ccncc1`, for which the inhibition is 5.21%. Regarding `COc1ccc(OC)c(S(=O)(=O)N2CCC(C(=O)NCc3ccc4c(c3)OCO4)CC2)c1`, the inhibition was -8.79%. With `Cc1ccc2cc(CCNC(=O)c3cccs3)c(=O)[nH]c2c1C`, the inhibition is 3.08%.

`CCOc1ccc(S(=O)(=O)N2CCN(C(=O)c3ccc(-n4cncn4)c([N+](=O)[O-])c3)CC2)cc1`: the inhibition is -1.56%. As to `COc1ccc(N2CCN(C(c3cccs3)C(C)NS(C)(=O)=O)CC2)cc1` (stereo not drawn), the inhibition is -6.29%. On to `Cc1nc(N)nc(Cl)c1Cc1ccc(Cl)cc1`, for which the inhibition was -7.07%. Take `COc1ccc(Cc2c(C)nc(N)nc2Cl)cc1`: the inhibition was -7.38%. For the molecule `CCCCN(C)CCNC(=O)c1cc2cc3ccc(OC)cc3nc2o1`, the inhibition was 7.2%.

For `CCN(CC(=O)Nc1ccccc1C(F)(F)F)C(=O)CN1C(=O)NC2(CCCCC2)C1=O`, the inhibition was -5.21%.

As to `Nc1nc(SCC(=O)Nc2ccccc2Sc2ccccc2)n[nH]1`, the inhibition is -1.42%.

Consider `COc1ccccc1NC(=O)CCn1cccc1`, for which the inhibition is -6.32%.

In the case of `C/C(=N\Nc1ccc2nncn2n1)c1cccs1`, the inhibition was 4.31%. `C/C(=N\Nc1ccc2nncn2n1)c1ccco1`: the inhibition was 2.03%.

`O=C(Nc1csc(Cc2c(Cl)cccc2Cl)n1)NN1CCOCC1`: the inhibition was -0.65%. Consider `CN1CCN(CCCNC(=O)Nc2ccc([N+](=O)[O-])cc2)CC1`, for which the inhibition was 1.78%. Regarding `O=C(NCCCN1CCCC1)Nc1ccc(F)cc1`, the inhibition was 2.17%. On to `COCC(=O)NNC(=O)Cc1ccc(Cl)cc1`, for which the inhibition is -2.72%. For the molecule `CC(C)COc1ccc(Cc2cnc(N)nc2N)cc1`, the inhibition was 15.8%. On to `CC(C)Oc1ccc(Cc2cnc(=S)[nH]c2N)cc1`, for which the inhibition was 7.33%. Regarding `CCSc1ccccc1C(=O)N=C1NC(=O)CC2C(=O)NCCN12` (stereo not drawn), the inhibition was 1.96%. As to `O=C(COc1ccc(C(=S)N2CCOCC2)cc1)Nc1ccccc1C(F)(F)F`, the inhibition is -0.77%. For `O=C(NCCCNC(=O)c1ccc(-c2cc(Cl)ccc2Cl)o1)c1cnccn1`, the inhibition is 9.68%. As for `COc1cccc(C(=O)NC2=NCCS2)c1OC`, the inhibition was 2.77%.

Take `CCOC(=O)Nc1c2ccccc2nc2ccccc12`: the inhibition is -6.02%. Take `O=C(O)c1ccc(Nc2c3ccccc3nc3ccccc23)cc1`: the inhibition was 4.42%.

On to `CC(=O)C1=C(C)NC(=O)NC1c1ccccc1OCC(=O)NCCc1ccccc1` (stereo not drawn), for which the inhibition was 2.94%.

As for `Cc1nc2ccc(Br)cn2c1C(=O)N/N=C\c1ccccc1[N+](=O)[O-]`, the inhibition is -1.1%.

For `O=C(COc1ccc(Cl)cc1Cl)N1CCCCCC1`, the inhibition is 3.1%. With `O=C(Nc1ccc(Cl)c(Cl)c1)Nc1nccs1`, the inhibition was 0.93%. Under `CC(=O)Nc1sc(N/N=C\c2cccc(Cl)c2)nc1-c1cccs1` stands -2.74%; under `Cc1csc(N/N=C\c2cccnc2)n1`, -7.97%. For `Fc1cccc(/C=N/Nc2ccccn2)c1` the value was -0.26%. On to `Clc1cccc(Cl)c1/C=N\Nc1nccs1`, for which the inhibition is -7.79%.

In the case of `C(=N\c1nccs1)/c1cccnc1`, the inhibition was 10.7%.

Turning to `FC(F)(F)c1ccc(N/N=C/c2cccnc2)nc1`, the inhibition was -6.21%. As for `O=C(Nc1ccc(Cl)cc1)Nc1nccs1`, the inhibition is -2.29%. For `Cc1[nH]nc2c1C(c1ccccc1F)NC2=O` (stereo not drawn) the value was 8.34%. As to `COc1cccc(NC(=O)N(CCN(C)C)C(C)c2cccnc2)c1` (stereo not drawn), the inhibition is 1.53%. As to `Cc1ccc(NC(=O)CCn2cnc3ccccc3c2=O)cc1Cl`, the inhibition is 5.48%. For `CCOc1ccc(NS(=O)(=O)c2ccc(C(=O)NCC(c3ccc(OC)cc3)N3CCCC3)cc2)cc1` (stereo not drawn), the inhibition is 4.44%.

Take `Cc1cccnc1Sc1c([N+](=O)[O-])ncn1C`: the inhibition is -0.07%. As for `O=C(Nc1cccnc1)C1CCC(CNS(=O)(=O)c2cccc3nsnc23)CC1` (stereo not drawn), the inhibition is 8.22%. Turning to `CC(=O)c1cc(F)ccc1OCC(=O)N1CCCc2ccccc21`, the inhibition was 5.07%. As to `CN1CCN(c2ccccc2NC(=O)c2ccc(N3CCCC3)c([N+](=O)[O-])c2)CC1`, the inhibition was 20.3%. For the molecule `O=S(=O)(Cc1ccccc1Cl)NCCc1ccccc1`, the inhibition was 0.01%.

Regarding `CCOC(=O)c1sc(NC(=O)c2ccccc2)cc1C`, the inhibition was 3.11%. With `Cc1nc(NC(=O)c2ccccc2)sc1C`, the inhibition was -2.8%. On to `Cc1sc(NC(=O)c2ccccc2)c(C(=O)c2ccccc2)c1C`, for which the inhibition is -8.66%. For the molecule `Cc1cc(NC(=O)c2ccccc2)cc(NC(=O)c2ccccc2)c1C`, the inhibition was 2.54%. Consider `O=C(CSc1cc([N+](=O)[O-])cc(S(=O)(=O)Cc2ccccc2)c1)NC1CC1`, for which the inhibition is -3.36%. For `Cc1cccn2c(CNCC3OCCc4ccccc43)c(C(=O)N3CCCCC3)nc12` (stereo not drawn) the value was 2.24%.

The values are drawn from PubChem BioAssay AID1850 (Southern Research Specialized Biocontainment Screening …, 2009).
